Experimental findings from PubChem BioAssay (EPA / NIEHS) are described below.

Each structure is given as a SMILES string. Results filed as inconclusive are left out. Activity calls are given as the source filed them. How the source made its calls, unless noted: active means hit-call score of the fitted dose curve at least 0.9, where 1 is the maximum; inconclusive means response in the unintended direction; inactive means score below 0.9.

Read-out in assay [1]: xenobiotic metabolism (CYP1A2), CYP1A2 (gene 1544)
As to the kind of experiment: CLD_CYP1A2_6hr: CellzDirect (CLD) Gene Expression Assay for xenobiotic metabolism (CYP1A2) at 6 hours (AID 2283663).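 On AC50: potency is for induction meaning a rise in mRNA above DMSO.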 In a few lines:
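Primary human hepatocytes from two donor preparations, dosed daily with multiple concentrations in 0.2% DMSO and harvested at 6 h. CYP1A2 mRNA induction measured by chemiluminescent qNPA, gain of signal fitted against DMSO; cytotoxicity flagged morphologically.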

Read-out in assay [2]: alkyl and aryl transferase (GSTA2), GSTA2 (gene 2939)
As to the kind of experiment: CLD_GSTA2_6hr: CellzDirect (CLD) Gene Expression Assay for alkyl and aryl transferase (GSTA2) at 6 hours (AID 2283666). In a few lines:
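Primary human hepatocytes from two donor preparations were dosed daily with fresh compound at multiple concentrations, 0.2% DMSO vehicle. GSTA2 mRNA was measured at 6 hours by qNPA chemiluminescence; induction fitted relative to DMSO, with cytotoxicity flagged morphologically.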

A short description of assay [3]: Tanguay_ZF_120hpf_TR_legacy: (Legacy) Oregon State University Tanguay Lab 120 Hour Post-fertilization zebrafish Assay for Touch Response (AID 2283667). In a few lines:
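5D WT embryos; static exposure to 120 hpf, 28C, sealed/dark; DMSO 0.64% v/v final. TR scored present/absent; dead embryos excluded. Pos ctrl 5uM trimethyltin chloride.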

A short description of assay [4]: CLD_ACTIN_24hr: CellzDirect (CLD) Gene Expression Assay for Baseline Control (Actin) at 24 hours (AID 2283670). In a few lines: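 Primary human hepatocytes dosed over multiple concentrations with 0.2% DMSO vehicle; actin mRNA measured at 24 h by qNPA chemiluminescence. Background control endpoint, fitted as gain of signal versus DMSO.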
Read-out in assay [5]: ABC Transporter (ABCB11), ABCB11 (gene 8647)
Put plainly: CLD_ABCB11_24hr: CellzDirect (CLD) Gene Expression Assay for ABC Transporter (ABCB11) at 24 hours (AID 2283674; active means hit-call score of the fitted dose curve at least 0.9, where 1 is the maximum; inactive means score below 0.9). In a few lines: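 Primary human hepatocytes were dosed daily for two days, with 0.2% DMSO vehicle. ABCB11 mRNA induction was measured at 24 hours by quantitative nuclease protection assay with chemiluminescence. Gain of signal was fitted relative to DMSO.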

Read-out in assay [6]: ABC Transporter (ABCB11), ABCB11 (gene 8647)
As to the kind of experiment: CLD_ABCB11_6hr: CellzDirect (CLD) Gene Expression Assay for ABC Transporter (ABCB11) at 6 hours (AID 2283675).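 Further: hits raise ABCB11 mRNA level so AC50 marks induction.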 In a few lines: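 Human primary hepatocytes (two donor preparations) given fresh chemical daily at multiple concentrations, vehicle 0.2% DMSO. ABCB11 mRNA induction measured 6 h after dosing by qNPA chemiluminescence versus DMSO; cytotoxicity annotated from morphology.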

The nature of assay [7]: CLD_ACTIN_6hr: CellzDirect (CLD) Gene Expression Assay for Baseline Control (Actin) at 6 hours (AID 2283676).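 Further: active means increased actin mRNA relative to DMSO vehicle.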 In a few lines:
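Primary human hepatocytes dosed with fresh chemical solutions (vehicle 0.2% DMSO), harvested at 6 h. Actin mRNA quantified by quantitative nuclease protection assay with chemiluminescent read-out, as background control relative to DMSO.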

Read-out in assay [8]: Cytochrome P450 2C19 (Homo sapiens) (UniProt P33261)
As to the kind of experiment: CLD_CYP2C19_6hr: CellzDirect (CLD) Gene Expression Assay for xenobiotic metabolism (CYP2C19) at 6 hours (AID 2283678). In a few lines:
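Primary human hepatocytes from two donor preparations were dosed daily, with 0.2% DMSO as vehicle, and harvested 6 h after dosing. CYP2C19 mRNA induction was measured by qNPA chemiluminescence and fitted as gain of signal against DMSO.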

Assay [9] is described as follows: CCTE_Padilla_ZF_144hpf_TERATOSCORE: (Legacy) CCTE's 144 Hour Post-fertilization zebrafish Assay Teratoscore, Padilla Lab (AID 2283679; active means hit-call score of the fitted dose curve at least 0.9, where 1 is the maximum; inactive means score below 0.9;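 on AC50: zebrafish embryos with chorions exposed by immersion from 6-8 hpf to 5 dpf with daily renewal; teratogenicity score from eye scoring of death hatching and malformations at 144 hpf; higher score means more developmental defects relative to DMSO baseline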). In a few lines: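 Larvae scored by eye at 144 hpf for death, hatching and malformations after a day in clean Hanks'. Before that, daily-renewed exposure at 80 uM (0.4% DMSO, 26C) from roughly 6-8 hpf through 5 dpf, 4 embryos per chemical.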

Read-out in assay [10]: organic anion transporter (SLCO1B1), SLCO1B1 (gene 10599)
As to the kind of experiment: CLD_SLCO1B1_24hr: CellzDirect (CLD) Gene Expression Assay for organic anion transporter (SLCO1B1) at 24 hours (AID 2283690). In a few lines: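 Primary human hepatocytes (two donor preparations) dosed daily for two days with chemicals at multiple concentrations, 0.2% DMSO vehicle. SLCO1B1 mRNA at 24 h measured by qNPA chemiluminescence; induction fitted relative to DMSO.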

Read-out in assay [11]: ABC Transporter (ABCB1), ABCB1 (gene 5243)
Put plainly: CLD_ABCB1_48hr: CellzDirect (CLD) Gene Expression Assay for ABC Transporter (ABCB1) at 48 hours (AID 2283695).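 On AC50: potency for induction meaning increase of mRNA over DMSO vehicle.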 In a few lines:
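Primary human hepatocytes from two donor preparations dosed daily on two consecutive days with 0.2% DMSO vehicle. Harvest at 48 h. ABCB1 mRNA quantified by qNPA with chemiluminescence and fitted for gain of signal versus DMSO.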

Read-out in assay [12]: glucuronosyltransferase (UGT1A1), UGT1A1 (gene 54658)
Put plainly: CLD_UGT1A1_24hr: CellzDirect (CLD) Gene Expression Assay for glucuronosyltransferase (UGT1A1) at 24 hours (AID 2283696). In a few lines: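 Primary human hepatocytes from two donor preparations were dosed (0.2% DMSO vehicle) and harvested at 24 h; UGT1A1 mRNA induction was quantified by chemiluminescent qNPA, fitted as gain relative to DMSO.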

Read-out in assay [13]: Cytochrome P450 2C19 (Homo sapiens) (UniProt P33261)
As to the kind of experiment: CLD_CYP2C19_48hr: CellzDirect (CLD) Gene Expression Assay for xenobiotic metabolism (CYP2C19) at 48 hours (AID 2283700).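 Further: fitted upward so actives raise CYP2C19 mRNA above the 0.2% DMSO vehicle.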 In a few lines:
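Primary human hepatocytes (two donor preparations) dosed daily for two days, harvested at 48 h; CYP2C19 mRNA induction measured by qNPA chemiluminescence. Gain-of-signal fitted relative to 0.2% DMSO vehicle as baseline.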

Read-out in assay [14]: Cytochrome P450 (CYP24A1_1), CYP24A1 (gene 1591)
As to the kind of experiment: LTEA_HepaRG_CYP24A1_1: Life Technologies and Expression Analysis (LTEA) Assay for Cytochrome P450 (CYP24A1_1) using HepaRG (AID 2283671; active means hit-call score of the fitted dose curve at least 0.9, where 1 is the maximum; inactive means score below 0.9). The settings on record: mRNA level, 48 h; actives raise or lower the signal. In a few lines:
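In this test, gene induction or suppression of CYP24A1 in human HepaRG liver cells is measured by qRT-PCR after 48 h chemical treatment (eight concentrations, maximum 100 uM). Values are fitted bidirectionally relative to DMSO.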

Read-out in assay [15]: Cytochrome P450 3A4 (Homo sapiens) (UniProt P08684)
As to the kind of experiment: CLD_CYP3A4_24hr: CellzDirect (CLD) Gene Expression Assay for xenobiotic metabolism (CYP3A4) at 24 hours (AID 2283689). In a few lines: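 Primary human hepatocytes from two donors dosed daily with fresh compound for two days, 0.2% DMSO vehicle. CYP3A4 mRNA at 24 hr by qNPA chemiluminescence; gain-of-signal fit versus DMSO, cytotoxicity flagged by morphology.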

A short description of assay [16]: CCTE_Simmons_CellTiterGLO_HEK293T: Viability Assessment in CCTE's Assays for Thyroperoxidase (TPO) Inhibition, Simmons Lab (AID 2283665).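 Further: cells exposed to compound for 24 h before readout; actives reduce ATP signal below DMSO vehicle meaning cytotoxicity.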 In a few lines: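 HEK293T cells in DMEM with 1% FBS were dosed with 8 concentrations (5 nM–87.5 uM final, 0.5% DMSO) for 24 hr at 37C; ATP content was read by CellTiter-Glo luminescence, loss-of-signal versus DMSO, three biological replicates.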
(In general: In ATP-based viability assays light output follows the ATP content of the culture.)

Read-out in assay [17]: Cytochrome P450 2C9 (Homo sapiens) (UniProt P11712)
As to the kind of experiment: CLD_CYP2C9_24hr: CellzDirect (CLD) Gene Expression Assay for xenobiotic metabolism (CYP2C9) at 24 hours (AID 2283688). In a few lines:
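Primary human hepatocytes from two donor preparations, dosed daily for two days at multiple concentrations; vehicle 0.2% DMSO. CYP2C9 mRNA induction at 24 h measured by qNPA chemiluminescence relative to DMSO; cytotoxicity annotated from morphology.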

Sequence of Cytochrome P450 3A4 (Homo sapiens) (P08684 whole entry, looked up): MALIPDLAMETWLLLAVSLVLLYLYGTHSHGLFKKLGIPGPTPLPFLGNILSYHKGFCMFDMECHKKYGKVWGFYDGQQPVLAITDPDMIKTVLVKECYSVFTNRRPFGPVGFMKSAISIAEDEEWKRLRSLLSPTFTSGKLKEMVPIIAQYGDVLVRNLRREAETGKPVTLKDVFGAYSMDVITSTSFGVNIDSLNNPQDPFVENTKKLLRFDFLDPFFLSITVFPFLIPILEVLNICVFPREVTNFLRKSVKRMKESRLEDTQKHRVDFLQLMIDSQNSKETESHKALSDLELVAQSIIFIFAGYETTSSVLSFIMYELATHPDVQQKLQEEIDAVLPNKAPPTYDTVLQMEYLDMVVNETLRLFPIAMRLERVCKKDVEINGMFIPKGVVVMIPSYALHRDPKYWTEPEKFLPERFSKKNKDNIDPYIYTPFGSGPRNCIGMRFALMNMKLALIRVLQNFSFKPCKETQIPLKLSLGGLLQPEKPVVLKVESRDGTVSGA
Sequence of Cytochrome P450 2C19 (Homo sapiens) (P33261 whole entry, looked up): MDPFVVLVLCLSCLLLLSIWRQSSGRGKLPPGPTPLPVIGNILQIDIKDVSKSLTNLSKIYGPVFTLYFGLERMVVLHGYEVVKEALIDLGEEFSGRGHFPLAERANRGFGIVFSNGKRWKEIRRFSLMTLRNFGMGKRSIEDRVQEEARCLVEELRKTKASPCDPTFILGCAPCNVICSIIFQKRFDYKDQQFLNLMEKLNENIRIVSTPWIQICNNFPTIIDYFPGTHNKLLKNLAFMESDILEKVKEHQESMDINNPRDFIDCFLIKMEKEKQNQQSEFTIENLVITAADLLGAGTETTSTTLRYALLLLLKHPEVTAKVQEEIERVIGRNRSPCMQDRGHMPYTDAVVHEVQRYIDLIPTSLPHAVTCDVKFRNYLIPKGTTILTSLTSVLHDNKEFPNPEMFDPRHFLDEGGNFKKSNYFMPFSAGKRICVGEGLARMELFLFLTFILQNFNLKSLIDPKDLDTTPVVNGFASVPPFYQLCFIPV

In the case of `CCC(C)OC(=O)N1CCCCC1CCO` (configuration not stated), the outcome in assay [1], in assay [2], in [3], in [4], in assay [5] and in assay [6] was inactive. Besides, the call in [7], in [8], in [9], in assay [10], in assay [11] and in [12] was inactive. Moreover, the call in assay [13] was inactive.

One may read the AC50 as the concentration giving half of the maximal activity seen. Consider `CN(C)C(=O)Nc1ccc(Cl)c(Cl)c1`, for which the AC50 in assay [1] is 3.05 µM (active). Besides, the call in assay [2], in assay [3], in assay [14], in [6] and in [12] was inactive.

Turning to `S=C([S-])NCCNC(=S)[S-].[Mn+2]`, the outcome in assay [1], in assay [2], in assay [3], in assay [14], in assay [6] and in assay [7] was inactive. Further, the call in assay [15] was inactive. Besides, the AC50 in assay [9] was 1.04 µM (active); in assay [11] it was 1.9 µM (active).

Take `Oc1ccc(C(c2ccc(O)cc2)C(Cl)(Cl)Cl)cc1`: the AC50 in assay [1] was 0.266 µM (active); in assay [16], 28.8 µM (active). In addition, the result in assay [2], in assay [4], in assay [5], in assay [6], in assay [7] and in [12] was inactive. Besides, the call in [13] was inactive.

As for `CCCOC(=O)NCCCN(C)C`, the outcome in [1], in assay [2], in [3], in [6], in assay [7] and in assay [8] was inactive. The outcome in [15], in [10], in assay [11], in assay [12] and in [13] was inactive.

As to `CCNc1nc(N)nc(Cl)n1`, the call in assay [1], in [2], in assay [3], in assay [5], in [6] and in assay [9] was inactive. Moreover, the call in assay [17], in assay [10], in assay [11] and in [12] was inactive.

With `CCN(Cc1c(F)cccc1Cl)c1c([N+](=O)[O-])cc(C(F)(F)F)cc1[N+](=O)[O-]`, the half-maximal activity concentration (AC50) in assay [1] was 1.74 µM (active); in assay [15], 1.45 µM (active). Moreover, the molecule was classed as inactive in assay [2], in assay [3] and in [6].

As for `c1ccc(Nc2ccccc2)cc1`, the molecule was classed as inactive in [1], in [2], in assay [3], in assay [4], in assay [5] and in assay [6]. The molecule was called inactive in assay [8], in assay [17], in [15], in assay [10], in [12] and in assay [13]. In assay [16], the half-maximal activity concentration (AC50) is 89.8 µM (active).

Regarding `COCCO`, the call in assay [1], in assay [2], in assay [3], in assay [14], in assay [5] and in [7] was inactive. Also, the molecule was classed as inactive in assay [8], in assay [9], in assay [17], in assay [10] and in [11].

Regarding `CCCCOC(=O)C(C)Oc1ccc(Oc2ccc(C(F)(F)F)cn2)cc1` (configuration not stated), the molecule was classed as inactive in assay [1], in [2], in [3], in [4], in assay [6] and in assay [17]. For the same molecule, the molecule was called inactive in [15], in assay [11] and in [13]. The concentration at half-maximal activity (AC50) in assay [12] is 20 µM (active).
